Data on 30 compounds can be found in PubChem BioAssay AID2278 (National Center for Advancing Translational Sciences (NCATS), 2010).

SMILES strings stand for the structures. Records with an inconclusive call do not appear. Where a call stands in place of a potency, no number is given. The source made the active and inactive calls. Calls come from the whole dose curve; as a rule, active = well fitted curve in the direction sought with a large enough effect; inconclusive = small, poorly fitted or top-dose-only effect, or another doubt; inactive = no such curve, though single readings can be large or run the other way.

Chain of Group 10 secretory phospholipase A2 (Mus musculus) (Q9QXX3 whole entry, looked up): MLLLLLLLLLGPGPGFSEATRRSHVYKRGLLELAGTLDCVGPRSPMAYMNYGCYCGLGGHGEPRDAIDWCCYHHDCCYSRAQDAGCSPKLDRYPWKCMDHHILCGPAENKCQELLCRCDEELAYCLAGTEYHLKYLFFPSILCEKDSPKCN

The target of the assay is Group 10 secretory phospholipase A2 (Mus musculus) (UniProt Q9QXX3). As to the kind of experiment: Secondary Assay for Inhibitors of Ubiquitin-specific Protease USP2a: PLA2 Counterscreen. The note with it: purified murine PLA2, NBD C6-HPC fluorescence; series mostly up to 57.5 µM. The source says:
NIH Molecular Libraries Screening Centers Network [MLSCN] NIH Chemical Genomics Center [NCGC] MLSCN Grant: XO1-MH079852-01 PI Name: Nicholson, Ben. Progenra Inc, Malvern, PA NCGC Assay Overview: Homeostasis of cellular proteins is maintained through a combination of synthesis and degradation. The pathway that accounts for the majority of protein degradation is the ubiquitin-proteasomal pathway. Ubiquitin (Ub) is highly conserved in all cells and the generation of a multi-Ub chain typically targets proteins for degradation by the proteasome. However, ubiquitination is highly reversible and dynamic. Deubiquitination, the reverse process, is catalyzed through the action of enzymes referred to as isopeptidases or deubiquitinating enzymes (DUBs). This group of enzymes is collectively responsible for maintaining adequate pools of free ubiquitin and regulating the ubiquitination status of cellular proteins. The class of DUBs referred to as the ubiquitin-specific proteases (USP) family functions endoproteolytically to cleave Ub chains from a wide range of protein substrates. USP2a deubiquitinates fatty acid synthase (FASN) which has recently been identified as an emerging oncology target. To identify inhibitors of USP2a a cell-free assay was employed. This is assay is a counterscreen used for the for the USP2a-PLA2 coupled assay. In this assay the murine PLA2 reporter enzyme is screened alone using NBD C6-HPC (Invitrogen) as a fluorogenic substrate.
NCGC Assay Protocol Summary: The assay buffer, prepared fresh at the day of the assay, contains 20mM Tris-HCl pH 8.0, 2mM CaCl2, 2mM beta-mercaptoethanol, 0.1% DMSO. 3ul of 10nM (5nM final) free PLA2, which is stored on ice, is dispensed into a medium-binding black solid Kalypsys 1,536 well plate using the Aurora BioRaptr. The assay plate is then pinned with 23nL compound with the Kalypsys pintool. The controls were pinned as follows: row 31 2M NEM and row 32 DMSO. Subsequently, 3uL 40uM (20uM final) NBD C6-HPC (stored on ice and protected from light) were dispensed into the plate using the BioRaptr dispenser. Plates were read immediately on an Envision (Perkin Elmer) plate reader using wavelengths of Ex 460nm /Em 535nm. Then, the assay plates were incubated for 2.5 hours and read again on the Envision using the same settings. Data were normalized to the to AC100 inhibition (NEM). Concentration-response curves were fitted to the normalized data and the concentration-response curves were then classified based on curve quality (r2), response magnitude and degree of measured activity. The time zero reading was used to flag fluorescence artifacts. Keywords: ubiquitination, deubiquitination, proteases, profluorescent, MLSMR, MLSCN, NIH Roadmap, qHTS, NCGC
As for `O=C(CSc1nc2ccsc2c(=O)n1-c1ccc(Br)cc1)NCc1ccccc1`, the Potency entry was “inactive”.
For `CCc1ccc(C(=O)c2c(N)c(-c3nc(-c4ccc5c(c4)OCO5)cs3)c3ccccn23)cc1` the value was “inactive”; for `Cc1ccc(-n2nc3c(=O)n(CCCC(=O)NCCc4ccccc4Cl)nc(C)c3c2C)cc1`, “inactive”; for `CCOC(=O)C1CCCN(c2c(C(=O)c3ccc(C)cc3)cnc3ccc(OCC)cc23)C1` (stereo not given), “inactive”.
For `O=C(CCS(=O)(=O)c1ccccc1)N(Cc1cccnc1)c1nc2c(Cl)cccc2s1` the value was “inactive”; for `CCC(=O)C1=C(c2ccc(OC)c(OC)c2)N(C(=O)CC)n2c(CC)nnc2S1`, “inactive”.
Next, `CCc1cccc(NC(=O)CSc2ncccc2C(=O)Oc2ccccc2Cl)c1`: “inactive”; `Cc1ccc2scc(N3CCN(c4cccc(C(F)(F)F)c4)CC3)c(=O)c2c1`: “inactive”; `COc1cc(C2C(C(=O)Nc3ccccc3C)=C(C)Nc3nc(SCc4cc(C)ccc4C)nn32)ccc1O` (stereo not given): “inactive”.
Consider `Cc1nn(C(=O)c2cccc([N+](=O)[O-])c2C)c(C)c1S(=O)(=O)N1CCCCCC1`, for which the Potency result is “inactive”.
Regarding `COc1ccc(C2=CC(c3cccc(C)c3)n3nnnc3N2)cc1` (stereo not given), the Potency entry was “inactive”.
Next, `Cc1ccc([C@H]2Nc3ccc(S(=O)(=O)Nc4cccc(Cl)c4C)cc3[C@H]3C=CC[C@H]32)cc1`: “inactive”.
Consider `CCCCCC(=O)N1c2ccccc2C(C)(c2ccccc2)CC1(C)C` (stereo not given), for which the Potency entry was “inactive”.
For the compound `COc1ccc2c(c1)c1c(c(=O)n(-c3ccc(OC)c(OC)c3)c(=O)n1Cc1ccccc1C)n2C`, the Potency entry was “inactive”.
On to `Cc1cc(C)c2nc(N(Cc3cccnc3)C(=O)CCS(=O)(=O)c3ccccc3)sc2c1`, for which the Potency result is “inactive”.
For `Cc1c(C(=O)N(C)C)sc2c1c(=O)n(-c1ccc(Cl)c(Cl)c1)c(=O)n2CC(=O)Nc1ccc(Br)cc1F`, the Potency result is “inactive”.
Next, `Cc1cc(C)cc(NC(=O)c2sc3nc4n(c(=O)c3c2C)N=C(c2ccccc2)CS4)c1`: 20 µM (active); `O=c1c(O)c(-c2cc(O)c(O)c(O)c2)oc2cc(O)cc(O)c12`: “inactive”; `COc1ccc(Cl)cc1NC(=O)CSc1nc(=O)[nH]c2c1CCC2`: “inactive”.
Next, `COc1ccc(C2C=C(c3ccc(Br)cc3)Nc3nnnn32)c(OC)c1` (stereo not given): “inactive”; `COC(=O)c1c(NC(=O)CS(=O)(=O)c2ccc(C)cc2)sc2c1CCCCC2`: “inactive”.
As for `O=C(CSc1nc(=O)n(Cc2ccccn2)c2c1CCC2)Nc1ccccc1`, the Potency entry is “inactive”.
For `CCOc1ccc(C2=C(C(C)=O)Sc3nnc(C)n3N2C(C)=O)cc1` the value was “inactive”.
Next, `CCCc1cc(=O)oc2c3c(ccc12)OCN(Cc1ccc(OC)cc1)C3`: “inactive”; `CCCCn1c(SCC(=O)NCCCOC)nc2c(sc3ccccc32)c1=O`: “inactive”.
`CCC(C)NC(=O)CSc1nc2cc3c(cc2c(=O)n1Cc1ccc(C(=O)NCCc2ccc(OC)c(OC)c2)cc1)OCO3` (stereo not given): the Potency entry is “inactive”.
For `CC(=O)Nc1ccc(NC(=O)Cn2nc(C(=O)Nc3ccc(C)cc3)ccc2=O)cc1` the value was “inactive”; for `COc1ccc(C(=O)/C=C/c2cn(CC(O)CN(CC(C)C)CC(C)C)c3ccccc23)cc1OC` (stereo not given), “inactive”.
Next, `Cc1nnc(SCC(=O)NCc2ccccc2F)c2nn(-c3ccc(Cl)cc3)c(C)c12`: “inactive”; `Oc1c(C(Nc2ccccn2)c2ccccc2F)ccc2cccnc12` (stereo not given): “inactive”.
